# Results filed as inconclusive are left out. A call without a number means that no potency is given here. A number with no mark means an inactive call. Active and inactive are the calls of the source. Unless noted, the call rests on the fitted dose curve; in most records, active means well fitted curve in the direction sought with a large enough effect; inconclusive means small, poorly fitted or top-dose-only effect, or another doubt; inactive means no such curve, though single readings can be large; an effect the other way counts as inactive or inconclusive.
# Experiments:
# [1] = qHTS profiling for inhibitors of Plasmodium falciparum proliferation (AID 504749); further: nearly all actives have a fitted effect of over 60% in size; further: potency means the concentration at half of the fitted maximal effect; details: P. falciparum in erythrocytes, SYBR Green DNA, 72 h
# How it was run: (§1)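 Fluorescence of SYBR Green-bound parasite DNA, read at 485/535 nm, served as the growth measure. Infected erythrocytes were cultured with compound 72 h; artemisinin (0.29 uM) and DMSO wells defined the normalization range.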
# [2] = biological target: Ubiquitin carboxyl-terminal hydrolase 1 (Homo sapiens) (UniProt O94782); test: Inhibitors of USP1/UAF1: Pilot qHTS (AID 504865); details: purified USP1/UAF1, Ub-rhodamine cleavage fluorescence; series mostly up to 114 µM; further: nearly all actives have a fitted effect of over 35% in size; further: potency means the concentration at half of the fitted maximal effect
# Ubiquitin carboxyl-terminal hydrolase 1 (Homo sapiens), sequence (O94782 whole entry, looked up): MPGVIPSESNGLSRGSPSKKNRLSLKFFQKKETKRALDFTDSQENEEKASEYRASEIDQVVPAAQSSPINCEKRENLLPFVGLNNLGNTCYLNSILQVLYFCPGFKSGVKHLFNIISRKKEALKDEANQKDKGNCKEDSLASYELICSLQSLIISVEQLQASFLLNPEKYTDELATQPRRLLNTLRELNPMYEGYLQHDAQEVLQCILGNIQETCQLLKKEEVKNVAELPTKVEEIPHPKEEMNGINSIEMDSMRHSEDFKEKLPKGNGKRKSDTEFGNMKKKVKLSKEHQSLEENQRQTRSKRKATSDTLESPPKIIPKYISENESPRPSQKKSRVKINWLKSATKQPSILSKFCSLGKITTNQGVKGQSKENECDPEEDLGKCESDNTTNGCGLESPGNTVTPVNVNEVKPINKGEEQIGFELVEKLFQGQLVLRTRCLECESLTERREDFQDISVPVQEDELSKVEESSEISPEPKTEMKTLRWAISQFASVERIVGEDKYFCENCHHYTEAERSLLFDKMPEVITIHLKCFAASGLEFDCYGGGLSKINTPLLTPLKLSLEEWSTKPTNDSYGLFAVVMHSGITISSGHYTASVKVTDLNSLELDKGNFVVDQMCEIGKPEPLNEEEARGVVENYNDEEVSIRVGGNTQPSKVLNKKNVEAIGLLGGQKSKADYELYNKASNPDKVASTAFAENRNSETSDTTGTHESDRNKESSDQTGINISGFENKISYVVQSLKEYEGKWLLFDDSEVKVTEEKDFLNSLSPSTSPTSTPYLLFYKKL
# How it was run: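 1nM USP1/UAF1 + cpd, 15 min RT; start w/ Ub-Rho 150nM final; kinetic FL 480/540 nm, 6 reads q60 s. Buffer 50mM HEPES pH 7.8, 0.5mM EDTA, 1mM TCEP, 0.01% Tween-20, 0.1 mg/ml BSA.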
# [3] = biological target: Luciferin 4-monooxygenase (Photinus pyralis) (UniProt P08659); test: Biochemical firefly luciferase enzyme assay for NPC (AID 624030);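 further: purified P. pyralis luciferase at 10 nM with luciferin and ATP substrate; nearly all actives have a fitted effect of over 70% in size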; details: purified P. pyralis luciferase, luminescence, 5 min; series mostly up to 58.6 µM
# Luciferin 4-monooxygenase (Photinus pyralis), sequence (P08659 whole entry, looked up): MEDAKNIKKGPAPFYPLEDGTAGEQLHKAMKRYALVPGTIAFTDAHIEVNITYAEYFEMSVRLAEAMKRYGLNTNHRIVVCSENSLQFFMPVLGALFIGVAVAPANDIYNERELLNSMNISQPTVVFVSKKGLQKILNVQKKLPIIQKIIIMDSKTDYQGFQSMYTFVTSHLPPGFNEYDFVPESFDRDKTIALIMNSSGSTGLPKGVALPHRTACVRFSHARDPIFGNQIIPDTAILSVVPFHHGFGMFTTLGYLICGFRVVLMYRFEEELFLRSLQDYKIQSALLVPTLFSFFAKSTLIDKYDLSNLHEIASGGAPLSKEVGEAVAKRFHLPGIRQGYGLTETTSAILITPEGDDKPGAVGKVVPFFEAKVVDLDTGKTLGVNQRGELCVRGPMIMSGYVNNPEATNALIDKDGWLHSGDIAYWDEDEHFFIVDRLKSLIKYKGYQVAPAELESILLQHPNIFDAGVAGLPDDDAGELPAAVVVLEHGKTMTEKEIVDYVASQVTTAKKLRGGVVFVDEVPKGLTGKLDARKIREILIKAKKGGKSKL
# How it was run: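 Counter-screen for direct inhibition of the luciferase enzyme by approved-drug library compounds, run at 10 nM enzyme in 50 mM Tris acetate (final). Luminescence was read within 5 min of enzyme-buffer addition and normalized to PTC124 versus DMSO (0%).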
# [4] = S16 Schwann cell viability assay (CellTiter-Glo assay) (AID 624031); details: S16 rat Schwann cells viability, 24 h; series mostly up to 57.5 µM;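 further: cellular ATP luminescence as a viability measure; nearly all actives have a fitted effect of over 70% in size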
# How it was run: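 Luminescent ATP read-out (CellTiter-Glo) after 24 h compound exposure of native S16 rat Schwann cells at 37 °C. Signals were normalized between cell-free wells and DMSO-treated cells, set as 0% activity.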
# [5] = tested on: C2A; test: qHTS profiling for inhibitors of Plasmodium falciparum proliferation (AID 504749); further: nearly all actives have a fitted effect of over 60% in size; further: potency means the concentration at half of the fitted maximal effect; details: P. falciparum in erythrocytes, SYBR Green DNA, 72 h; series mostly up to 28.7 µM
# How it was run: as §1
# [6] = tested on: CP192; test: as above; details: P. falciparum in erythrocytes, SYBR Green DNA, 72 h; series mostly up to 28.7 µM
# How it was run: as §1
# [7] = tested on: CP201; test: as above; details: P. falciparum in erythrocytes, SYBR Green DNA, 72 h; series mostly up to 28.7 µM
# How it was run: as §1
# [8] = tested on: CP215; test: as above; details: P. falciparum in erythrocytes, SYBR Green DNA, 72 h; series mostly up to 28.7 µM
# How it was run: as §1
# [9] = tested on: CP237; test: as above; details: P. falciparum in erythrocytes, SYBR Green DNA, 72 h; series mostly up to 28.7 µM
# How it was run: as §1
# [10] = tested on: CP238; test: as above; details: P. falciparum in erythrocytes, SYBR Green DNA, 72 h; series mostly up to 28.7 µM
# How it was run: as §1
# [11] = tested on: CP268; test: as above; details: P. falciparum in erythrocytes, SYBR Green DNA, 72 h; series mostly up to 28.7 µM
# How it was run: as §1
# [12] = tested on: CP269; test: as above; details: P. falciparum in erythrocytes, SYBR Green DNA, 72 h; series mostly up to 28.7 µM
# How it was run: as §1
# [13] = tested on: CP325; test: as above; details: P. falciparum in erythrocytes, SYBR Green DNA, 72 h; series mostly up to 28.7 µM
# How it was run: as §1
# [14] = tested on: ECU; test: as above; details: P. falciparum in erythrocytes, SYBR Green DNA, 72 h; series mostly up to 28.7 µM
# How it was run: as §1
# [15] = tested on: FAB9; test: as above; details: P. falciparum in erythrocytes, SYBR Green DNA, 72 h; series mostly up to 28.7 µM
# How it was run: as §1
# [16] = tested on: JCK; test: as above; details: P. falciparum in erythrocytes, SYBR Green DNA, 72 h; series mostly up to 28.7 µM
# How it was run: as §1
# [17] = tested on: PC15; test: as above; details: P. falciparum in erythrocytes, SYBR Green DNA, 72 h; series mostly up to 28.7 µM
# How it was run: as §1
# [18] = tested on: PC49; test: as above; details: P. falciparum in erythrocytes, SYBR Green DNA, 72 h; series mostly up to 28.7 µM
# How it was run: as §1
# [19] = biological target: Cytochrome P450 3A4 (Homo sapiens) (UniProt P08684); test: qHTS Assay for Inhibitors and Substrates of Cytochrome P450 3A4 (AID 884); details: recombinant CYP3A4, Luciferin-PPXE luminescence; series mostly up to 57.1 µM; further: nearly all actives have a fitted effect of over 50% in size
# Cytochrome P450 3A4 (Homo sapiens), sequence (P08684 whole entry, looked up): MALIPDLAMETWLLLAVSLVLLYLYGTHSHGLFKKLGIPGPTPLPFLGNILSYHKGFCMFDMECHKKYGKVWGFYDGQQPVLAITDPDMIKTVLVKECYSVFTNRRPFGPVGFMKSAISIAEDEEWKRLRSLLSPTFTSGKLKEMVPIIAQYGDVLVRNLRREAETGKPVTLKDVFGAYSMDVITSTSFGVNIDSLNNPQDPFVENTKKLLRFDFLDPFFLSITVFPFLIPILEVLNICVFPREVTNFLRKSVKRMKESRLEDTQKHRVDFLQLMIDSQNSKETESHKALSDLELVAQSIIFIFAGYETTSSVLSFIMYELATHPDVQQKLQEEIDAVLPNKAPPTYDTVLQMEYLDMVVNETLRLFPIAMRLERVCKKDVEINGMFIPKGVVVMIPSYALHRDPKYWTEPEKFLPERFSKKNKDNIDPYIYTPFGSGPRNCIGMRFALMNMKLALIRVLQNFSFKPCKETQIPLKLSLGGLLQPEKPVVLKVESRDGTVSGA
# How it was run: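 Luminescent readout of luciferin produced by CYP3A4 (20 nM) dealkylation of Luciferin-PPXE, 25 uM (its KM). NADPH-driven reaction ran 60 min at RT after 10 min compound preincubation; data scaled to 57 uM ketoconazole as 100% inhibition.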
# [20] = S16 Schwann cell PMP22 intronic element beta-lactamase assay (AID 624044; calls by dose curve; further: nearly all actives have a fitted effect of over 15% in size); details: S16 rat Schwann cells, PMP22 element beta-lactamase FRET, 24 h; ratio activity, negative = inhibition: at 38.3 µM (top of the series)
# How it was run: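 Beta-lactamase reporter under a PMP22 intronic regulatory element in stable S16 rat Schwann cells; 24 h compound exposure. 460 nm blue signal normalized between DMSO (0%) and potassium clavulanate, with 535 nm FRET tracking viability; curves classed by r2 and response.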
# [21] = at 28.7 µM (top of the series), parasite line B
# [22] = at 28.7 µM (top of the series), parasite line A
smiles,measurement,setting,value
C[C@@H]1CC[C@H]2[C@@H](C)C(=O)O[C@@H]3OC4(C)CC[C@@H]1C32OO4 (stereo not given in full),Potency,[1]; parasite line A,0.0079 µM (active)
same,Potency,[1]; parasite line B,0.0071 µM (active)
CC1(C)S[C@@H]2[C@H](N)C(=O)N2C1C(=O)O (stereo not given in full),"activity, negative = inhibition","[1]; at 12.8 µM (top of the series), parasite line A",15.1%
same,"activity, negative = inhibition","[1]; at 12.8 µM (top of the series), parasite line B",13.6%
CCCCCc1cc(O)c2c(c1)OC(C)(C)C1CC=C(C)CC21 (stereo not given),Potency,[1]; parasite line A,3.55 µM (active)
same,Potency,[1]; parasite line B,1.12 µM (active)
CC[C@@H]1CN2CCc3cc(OC)c(OC)cc3[C@@H]2C[C@@H]1C[C@H]1NCCc2cc(OC)c(OC)cc21,Potency,[2],inactive
CC(C)=CC1C(C(=O)OCc2coc(Cc3ccccc3)c2)C1(C)C (stereo not given),Potency,[3],inactive
same,Potency,[4],inactive
same,Potency,[5],inactive
same,Potency,[6],inactive
same,Potency,[7],inactive
same,Potency,[8],inactive
same,Potency,[9],inactive
same,Potency,[10],inactive
same,Potency,[11],inactive
same,Potency,[12],inactive
same,Potency,[13],inactive
same,Potency,[14],inactive
same,Potency,[15],inactive
same,Potency,[16],inactive
same,Potency,[17],inactive
same,Potency,[18],inactive
C=C1CC2C(CC[C@]3(C)C(=O)CCC23)[C@]2(C)C=CC(=O)C=C12 (stereo not given in full),Potency,[19],inactive
same,Potency,[2],inactive
same,Potency,[3],inactive
same,Potency,[4],inactive
same,"activity, negative = inhibition",[1]; [21],0.0393%
same,Potency,[5],inactive
same,Potency,[6],inactive
same,Potency,[7],inactive
same,Potency,[8],inactive
same,Potency,[9],inactive
same,Potency,[10],inactive
same,Potency,[11],inactive
same,Potency,[12],inactive
same,Potency,[13],inactive
same,Potency,[14],inactive
same,Potency,[15],inactive
same,Potency,[16],inactive
same,Potency,[17],inactive
same,Potency,[18],inactive
CCC/C=C/C=C/C(=O)OC1/C(=C/C(=O)OC)CC2CC(C(C)O)OC(=O)CC(O)CC3CC(OC(C)=O)C(C)(C)C(O)(CC4C/C(=C/C(=O)OC)CC(/C=C\C(C)(C)C1(O)O2)O4)O3 (stereo not given),Potency,[3],inactive
same,Potency,[4],inactive
same,"ratio activity, negative = inhibition",[20],-43.6% (active)
same,Potency,[1]; parasite line A,1.58 µM (active)
same,Potency,[1]; parasite line B,1.78 µM (active)
same,Potency,[5],1.26 µM (active)
same,Potency,[8],1.69 µM (active)
same,Potency,[9],2.82 µM (active)
same,Potency,[10],1 µM (active)
same,Potency,[11],1.35 µM (active)
same,Potency,[12],1.51 µM (active)
same,Potency,[14],1.26 µM (active)
same,Potency,[15],2.24 µM (active)
same,Potency,[16],3.16 µM (active)
same,Potency,[17],2.24 µM (active)
same,Potency,[18],1.26 µM (active)
NC(Cc1ccc(Oc2cc(I)c(O)c(I)c2)c(I)c1)C(=O)O (stereo not given),Potency,[2],79.4 µM (active)
same,Potency,[4],inactive
same,Potency,[20],inactive
same,"activity, negative = inhibition",[1]; [22],8.09%
same,"activity, negative = inhibition",[1]; [21],-0.518%
same,Potency,[5],inactive
same,Potency,[6],inactive
same,Potency,[7],inactive
same,Potency,[8],inactive
same,Potency,[9],inactive
same,Potency,[10],inactive
same,Potency,[11],inactive
same,Potency,[12],inactive
same,Potency,[13],inactive
same,Potency,[14],inactive
same,Potency,[15],inactive
same,Potency,[16],inactive
same,Potency,[17],inactive
same,Potency,[18],inactive
NCCCCC(NC(CCc1ccccc1)C(=O)O)C(=O)N1CCCC1C(=O)O (stereo not given),Potency,[2],inactive
C[C@]12CC[C@@H]3c4ccc(O)cc4C[C@@H](CCCCCCCCCS(=O)CCCC(F)(F)C(F)(F)F)C3[C@@H]1CC[C@@H]2O (stereo not given in full),Potency,[2],inactive
CCN(CC)C(=O)N[C@@H]1C=C2c3cccc4[nH]cc(c34)C[C@H]2N(C)C1,Potency,[2],inactive
same,Potency,[3],inactive
same,Potency,[20],inactive
same,"activity, negative = inhibition",[1]; [22],-22.6%
same,Potency,[6],inactive
same,Potency,[7],inactive
same,Potency,[8],inactive
same,Potency,[13],inactive
same,Potency,[15],inactive
same,Potency,[18],inactive
CC(=O)N1CCN(c2ccc(OC[C@@H]3CO[C@@](Cn4ccnc4)(c4ccc(Cl)cc4Cl)O3)cc2)CC1,Potency,[2],inactive
CC(CO)NC(=O)C1C=C2c3cccc4[nH]cc(c34)CC2N(C)C1 (stereo not given),Potency,[2],inactive
same,Potency,[3],inactive
same,Potency,[4],inactive
same,Potency,[20],inactive
same,"activity, negative = inhibition",[1]; [22],-10.6%
same,"activity, negative = inhibition",[1]; [21],-8.5%
same,Potency,[5],inactive
same,Potency,[6],inactive
same,Potency,[7],inactive
same,Potency,[8],inactive
same,Potency,[9],inactive
same,Potency,[10],inactive
same,Potency,[11],inactive
same,Potency,[12],inactive
same,Potency,[13],inactive
same,Potency,[14],inactive
same,Potency,[15],inactive
same,Potency,[16],inactive
same,Potency,[17],inactive
same,Potency,[18],inactive
CN1C[C@@H](C(=O)N[C@@]2(C)O[C@]3(O)C4CCCN4C(=O)[C@@H](Cc4ccccc4)N3C2=O)C=C2c3cccc4[nH]cc(c34)C[C@@H]21 (stereo not given in full),Potency,[2],50.1 µM (active)
CN(C)C1C(=O)C(C(N)=O)C(=O)C2(O)C(=O)C3C(=O)c4c(O)cccc4C(C)(O)C3C(O)C12 (stereo not given),Potency,[3],inactive
same,Potency,[4],inactive
same,Potency,[20],inactive
same,Potency,[5],inactive
same,Potency,[6],inactive
same,Potency,[7],inactive
same,Potency,[8],inactive
same,Potency,[10],inactive
same,Potency,[14],inactive
same,Potency,[15],inactive
same,Potency,[16],inactive
same,Potency,[17],inactive
same,Potency,[18],inactive
CC(=O)Oc1ccc2c3c1OC1[C@@H](OC(C)=O)C=C[C@H]4[C@H](C2)N(C)CC[C@]314 (stereo not given in full),Potency,[2],inactive
same,Potency,[3],inactive
same,Potency,[4],inactive
same,Potency,[20],inactive
same,"activity, negative = inhibition",[1]; [22],15.5%
same,"activity, negative = inhibition",[1]; [21],9.45%
same,Potency,[5],inactive
same,Potency,[6],inactive
same,Potency,[7],inactive
same,Potency,[8],inactive
same,Potency,[9],inactive
same,Potency,[10],inactive
same,Potency,[11],inactive
same,Potency,[12],inactive
same,Potency,[13],inactive
same,Potency,[14],inactive
same,Potency,[15],inactive
same,Potency,[16],inactive
same,Potency,[17],inactive
same,Potency,[18],inactive
CC(=O)OC1C([N+]2(C)CCCCC2)C[C@H]2C3CC[C@H]4C[C@H](OC(C)=O)C([N+]5(C)CCCCC5)CC4(C)C3CCC12C (stereo not given in full),Potency,[2],inactive

# From PubChem BioAssay (NCATS)
